Here are results for 29 compounds from ChEMBL document CHEMBL4513216, “Probing the Open Global Health Chemical Diversity Library for Multistage-Active Starting Points for Next-Generation Antimalarials” (ACS Infect Dis, 2020).

The whole screen tested about 69,000 compounds, of which about 8,600 (12%) showed an effect of 50% or more. The full list was thinned out, with strong results kept by preference.

The experiment deals with Plasmodium berghei. Put plainly: Screen against P. berghei liver stage (PbLuc), transformed with Luciferase, at 10uM. The following applies: tested at 10 uM. It counts as functional, HepG2.
As to `Cc1noc(C)c1CC(=O)Nc1ccn(CC(N)=O)n1`, the INHIBITION is on record as 37.6%.

Take `Cc1ccccc1-n1cnc(Cl)c1C(=O)O`: the INHIBITION was 24.4%.

For the compound `Cc1cccc(CN2C[C@@H]3CC[C@H]2CN(Cc2[nH]cnc2C)C3)n1`, the INHIBITION is recorded as 58.5%.

Consider `Cc1ccc(CN2CCN(C3CSCCSC3)CC2CCO)o1` (centres undefined), for which the INHIBITION was determined as 50.9%.

For the compound `Cc1noc(C)c1CN1Cc2ccnn2CC(C(=O)NCC2CC2)C1` (centres undefined), the INHIBITION was 85.8%.

Turning to `O=C1NCCN1C1CCN(Cc2nc(-c3ccoc3)no2)CC1`, the INHIBITION is 17%.

Take `CNc1nc(C2CCCN2C(C)=O)nc2c1CN(CCO)CC2` (centres undefined): the INHIBITION was determined as 11.5%.

`CN1C(=O)C(c2cccnc2)CC12CCN(CCO)CC2` (centres undefined): the INHIBITION amounted to -7.24%.

Regarding `O=C(O)c1ccccc1CN1CCC(c2ccnc3ccnn23)CC1`, the INHIBITION is recorded as -9.32%.

For the compound `Cc1ccc(S(=O)(=O)N2CCCCC(N3CCN(C)CC3)C2)cc1F` (centres undefined), the INHIBITION was found to be 71.3%.

Consider `Cc1cc(C)n(CC2CN(CC(=O)NCc3cccs3)CCO2)n1` (centres undefined), for which the INHIBITION was 18.933%.

Take `CC(C)c1nnc2n1CCN(Cc1nc3c(F)cccc3[nH]1)C2`: the INHIBITION was found to be -65%.

Turning to `CC(C)(C)NCc1nn(Cc2ccccc2)nc1-c1ccccc1`, the INHIBITION is listed as 45.8%.

Consider `COCCc1noc(CN2CCCCC2Cn2nc(C)cc2C)n1` (centres undefined), for which the INHIBITION is on record as 18.4%.

For the compound `CCS(=O)(=O)NCC(=O)N(C1CC1)C1Cc2ccccc2C1`, the INHIBITION is reported as 7.39%.

Turning to `CCn1ncc2c1CN(C(=O)Cc1cccs1)CC2COC` (centres undefined), the INHIBITION was -27.9%.

Turning to `CC(=O)NCC(=O)NC1CCc2nccn2C1` (centres undefined), the INHIBITION was 40.6%.

Turning to `CC(=O)N1CC[C@@]2(O)CCCC[C@H]2[C@@H]1c1ccccc1`, the INHIBITION is listed as 45%.

Regarding `O=C(NCCC1=CCCCC1)Nc1cc(C(F)(F)F)c[nH]c1=O`, the INHIBITION stood at 7.27%.

In the case of `COCCNc1ncc(-c2onc(C)c2C)c(-c2ccco2)n1`, the INHIBITION came out at 31.85%.

On to `Cc1nc(N(C)C)cc(C2(C)CCCNC2)n1` (centres undefined), for which the INHIBITION was 8.42%.

On to `Cc1ccsc1C(=O)N(C)Cc1ccncc1`, for which the INHIBITION came to 3.1%.

With `CCC[C@H]1CN(Cc2cc(C)no2)C[C@@H]1NC(=O)C1(COC)CCC1`, the INHIBITION amounted to 59.3%.

Turning to `COCc1noc(CN2C(=O)OC[C@@H]2C(C)C)n1`, the INHIBITION came to 14.6%.

As to `CC(C)(C)C(=O)N1CCC(n2nc(-c3ccco3)ccc2=O)CC1`, the INHIBITION is given as -4.51%.

On to `O=C(CCc1cccc(Cl)c1)NS(=O)(=O)Cc1ccon1`, for which the INHIBITION was 35.1%.

In the case of `Cc1cc(C(=O)N2CCC3(CC2)CC(c2cccnc2)C(=O)N3)no1` (centres undefined), the INHIBITION is given as -31.3%.

Consider `COc1ccc(C2CCCN2C(=O)NCCn2ccnc2)cc1` (centres undefined), for which the INHIBITION is 21.425%.

For `Cc1cc(C)c(CNC(=O)NCc2ccncc2)c(=O)[nH]1`, the INHIBITION stood at 37.9%.
